Sampled rows, rich in hits. Any-hit rate of the full collection: about 18%.
KAT2A inh – inhibitors of human GCN5L2 histone acetyltransferase; GCN5L2 HAT assay, ThioGlo1 CoA-SH fluorescence; Q92830; 0.21% of 390,000 active; Potency, µM (top dose mostly 58.9 µM), without a hit: at the highest dose activity change, negative = inhibition, actives largely listed as inhibitors
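GCN5L2 (20 nM) in 50mM HEPES pH 7.5, 0.1mM EDTA, 0.01% Tween-20 preincubated 15 min with compounds at room temperature. Reaction started with H3(1-25) 75uM, acetyl-CoA 70uM, ThioGlo1 50uM; CoA-thiol fluorescence (Ex340/Em540) read at 0 and 20 min.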
TDP1 cell noCPT – qHTS for Inhibitors of human tyrosyl-DNA phosphodiesterase 1 (TDP1): qHTS in cells in absence of CPT; 15% of 420,000 active; Potency, µM (series often up to 46.2 µM), without a hit: top-dose activity change, negative = growth inhibition, actives largely listed as inhibitors; DT40 Tdp1-/- hTDP1 cells, no CPT, ATP luminescence, 48 h; also: nearly all actives have a fitted effect of over 55% in size
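Cells were dispensed at 400 per well, compounds added by pin tool, plates incubated ≥48 hr at 37 °C, then CellTiter-Glo added for 30 min at room temperature before luminescence reading. Line: DT40 Tdp1-/- complemented with hTDP1; camptothecin omitted.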
DT40 TDP1 CPT – growth inhibition of DT40 Tdp1-/-;hTDP1 cells with camptothecin (screen for TDP1 inhibitors); chicken DT40 Tdp1-/-;hTDP1 cells + 20 nM CPT, ATP luminescence, 48 h; Potency, µM (series often up to 46.2 µM), for the others: top-dose activity change, negative = growth inhibition, most hits filed as inhibitors; 12% of 420,000 active; also: nearly all actives have a fitted effect of over 55% in size
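Cell growth measured by CellTiter-Glo luminescence after a minimum 48 h, 37 C compound exposure with 20 nM CPT in Tdp1-knockout DT40 cells stably expressing hTDP1, seeded 400/well; qHTS titration format.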
VDR inh – vitamin D3 receptor (human) inhibition; P11473; VDR-SRC2-3 peptide fluorescence polarization, 2 h; Potency, µM, without a hit: max response, negative = inhibition, usual class: inhibitors; 0.93% of 400,000 active; AID 504847
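Measured by FP: displacement of SRC2-3 coactivator peptide from VDR by library compounds, following a two-hour ambient incubation.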
PLK1 PBD block – PLK1 (human) polo-box domain binding inhibition; P53350; 2.8% of 360,000 active; AID 720504; Potency, µM, for inactives: max response, negative = inhibition, usual class: inhibitors; Plk1 PBD binding of FITC phosphopeptide, fluorescence polarization; also: series mostly up to about 57 µM; nearly all actives have a fitted effect of over 65% in size
TDP1 inh – blocks human tyrosyl-DNA phosphodiesterase 1; recombinant TDP1, AlphaScreen DNA substrate cleavage; Q9NUW8; 0.28% of 350,000 active; Potency, µM (top dose mostly 130 µM), for inactives: at the highest dose activity change, negative = inhibition, actives largely listed as inhibitors; AID 485290; also: nearly all actives have a fitted effect of over 40% in size
Target sequence (Q9NUW8 whole entry, looked up): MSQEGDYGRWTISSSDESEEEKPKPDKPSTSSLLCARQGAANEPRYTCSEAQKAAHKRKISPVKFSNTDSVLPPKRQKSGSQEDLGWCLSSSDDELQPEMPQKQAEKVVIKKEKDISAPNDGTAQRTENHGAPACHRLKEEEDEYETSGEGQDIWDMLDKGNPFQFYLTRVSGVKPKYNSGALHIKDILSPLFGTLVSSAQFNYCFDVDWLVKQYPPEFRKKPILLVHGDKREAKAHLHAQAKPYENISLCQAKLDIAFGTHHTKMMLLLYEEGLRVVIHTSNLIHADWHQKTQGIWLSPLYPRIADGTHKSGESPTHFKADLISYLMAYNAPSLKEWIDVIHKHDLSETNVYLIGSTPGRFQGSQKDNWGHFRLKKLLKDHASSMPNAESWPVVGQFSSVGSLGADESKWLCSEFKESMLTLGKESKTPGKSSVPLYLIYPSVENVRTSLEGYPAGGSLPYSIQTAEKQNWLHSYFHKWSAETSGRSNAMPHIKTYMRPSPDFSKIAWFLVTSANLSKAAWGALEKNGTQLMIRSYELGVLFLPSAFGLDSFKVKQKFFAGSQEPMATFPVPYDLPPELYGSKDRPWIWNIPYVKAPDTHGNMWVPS
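Recombinant human Tdp1 (E. coli-expressed, 1 nM final) preincubated with compounds 15 min at room temperature, then 5'-biotin/3'-phosphotyrosine-FITC DNA substrate (15 nM final) added for 5 min. AlphaScreen beads (10 ug/ml final) added 10 min; cleavage lowers signal.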
The depositor's hits bear a star; ? = inconclusive; nt = not tested or not shown; ! = not confirmed by another sample; [ ] = remark or other dose. Calls follow the shape of the dose curve; as a rule, active = well fitted curve in the direction sought with a large enough effect; inconclusive = small, poorly fitted or top-dose-only effect, or another doubt; inactive = no such curve, though single readings can be large; an effect the other way counts as inactive or inconclusive. % is scaled to controls: 0 for no effect and ±100 for the full control effect; potency is read from the fitted curve at half-maximal effect.

SMILES	KAT2A inh	TDP1 cell noCPT	DT40 TDP1 CPT	VDR inh	PLK1 PBD block	TDP1 inh
CCCCCCCCCCCCCCCCCCNc1ccn(C2OC(COP(=O)(O)OCC3OC(n4cc(F)c(=O)[nH]c4=O)CC3O)C(O)C2O)c(=O)n1 (stereo not given)	nt	0.0411µM*	0.13µM*	?	26.7µM*	nt
CCOP(=O)(OCC)C(Nc1ccc(F)cc1)c1ccccc1 (stereo not given)	-1.1%	-30.0%	-3.4%	-9.0%	-0.6%	7.0%
Cc1ccc(Nc2nnc(-c3ccc(C)c(S(=O)(=O)N4CCOCC4)c3)c3ccccc23)c(C)c1	-1.7%	16.4µM*	?	-5.7%	nt	-0.4%[12.3 µM]
CC1=CC2C(C(O)CC3(C)C2CC(C)C32OCOC23COCO3)C2(C)C/C(=C\O)C(=O)C=C12 (stereo not given)	nt	2.59µM*	1.64µM*	?	?	nt
N#Cc1c(NC(=O)CS(=O)(=O)c2ccc(Cl)cc2)sc2c1CCCCC2	-11.0%	?	?	1.0%	nt	0.0%
COc1ccc(-c2nc(CS(=O)(=O)CC(=O)Nc3ccc(Cl)cc3)c(C)o2)cc1	0.6%	20.6µM*	10.3µM*	6.6%	-8.0%	-4.3%
CC(C)Oc1ccc(CNC(=O)c2sc3ncccc3c2-n2cccc2)cc1	3.6%	18.4µM*	20.6µM*	15.7%	nt	5.3%
Cc1c(NS(=O)(=O)c2ccc3c(c2)OCCO3)cccc1-c1nc2cccnc2s1	-5.8%	11.6µM*	?	5.1%	3.2%	6.5%
COc1ccc(Cn2c(CCC(=O)Nc3ccc(C)cc3)nc3cccnc32)cc1	-7.1%	14.6µM*	?	-16.8%	23.8µM*	1.3%
COCC(=O)N1CCc2nc(COc3ccccc3)c3c(c2C1)CO[C@@H](C)C3	nt	nt	nt	nt	nt	13.1%[12.3 µM]
Cc1ccc(S(=O)(=O)c2nc(Nc3ccccc3)sc2Cl)cc1	-5.1%	?	?	-16.8%	29.9µM*	0.6%
Cc1cc(N2C(=O)c3ccccc3C2=O)n[nH]1	nt	nt	nt	nt	nt	-0.3%
COc1cc(Cn2c3ccc(NC(=O)CCc4ccc(O)cc4)cc3c(=O)n2C)ccc1F	nt	20.6µM*	?	nt	-4.2%	nt
COC(=O)c1cccc(Oc2cccc(Cl)n2)c1	-1.9%	-12.6%	5.1%	-16.6%	-8.1%	1.2%
O=C(CN1C(=O)NC2(CCCC2)C1=O)Nc1cc(S(=O)(=O)N2CCOCC2)ccc1OCC(F)(F)F	-8.4%	-1.1%	-11.6%	-16.9%	-8.9%	0.6%
COc1ccc(/C=C2\CC/C(=C\c3ccc(OC)c(OC)c3)C2=O)cc1OC	-7.2%	20.6µM*	16.4µM*	?	-11.5%	7.2%
CC1=C(C(N)=O)C(c2cccc(C)c2)n2nc(-c3ccc(Cl)cc3)nc2N1 (stereo not given)	1.0%	?	20.6µM*	-2.0%	nt	11.6%
Cc1ccc(NC(=O)NCc2nc3ccccc3n2C)cc1	2.6%	23.1µM*	?	11.2%	-16.7%	4.0%
CCCC(NC(=O)c1c(C)noc1C)C12CC3CC(CC(C3)C1)C2 (stereo not given)	-3.1%	-9.2%	-14.7%	-14.5%	-2.8%	-8.0%
CCn1c(SCC(=O)Nc2sccc2C(N)=O)nnc1C1CC1	-3.2%	0.3%	0.6%	17.1%	-8.2%	-3.8%
O=c1[nH]c2c(c(=O)[nH]1)CCCCCC2	nt	-2.0%	9.3%	1.4%	6.0%	nt
COc1cccc(C(c2sc3nc(-c4ccco4)nn3c2O)N2CCN(C)CC2)c1 (stereo not given)	-13.0%	-18.7%	0.1%	3.6%	nt	5.2%
CCc1cccc(NC(=O)c2cccc3c2C(=O)N(C2CCCCC2)C3)c1	-14.9%	18.4µM*	?	-6.2%	5.3%	1.3%
COc1ccc(NC(=O)c2cc(C)n(Cc3cccs3)c2C)cc1	-3.0%	?	2.4%	-6.1%	-7.7%	5.9%
O=C(CN1CCN(CN2C(=O)NC3(CCCCCC3)C2=O)CC1)Nc1cccc(F)c1	1.0%	10.5%	?	23.1%	5.3%	0.3%
SMILES	KAT2A inh	TDP1 cell noCPT	DT40 TDP1 CPT	VDR inh	PLK1 PBD block	TDP1 inh
CN(CCCC(=O)Nc1ccncc1)S(=O)(=O)c1ccc(Cl)cc1	-4.6%	23.1µM*	16.4µM*	-6.3%	-3.0%	2.1%
CCOC(=O)N1CCN(CC(=O)Nc2c(C(=O)OC)[nH]c3ccccc23)CC1	-2.8%	?	?	-15.7%	-0.2%	-2.9%
Oc1c(Br)cc(Br)cc1C=Nc1ccc2c(c1)OCCO2	-4.2%	?	-11.4%	-15.9%	-17.3%	0.0%
N#CC1=C2SCN(Cc3ccccc3)CN2C(=O)CC1c1cccs1 (stereo not given)	?	-16.0%	-15.8%	?	23.8µM*	-9.8%
CCOc1ccc(-c2c(=O)n(OCc3ccccc3Br)c3ccccc3[n+]2[O-])c(OCC)c1	-8.3%	23.1µM*	?	-29.8%	-0.6%	0.0%
COc1ccc(-c2cc(C(F)(F)F)n3nc(C(=O)NCC45CC6CC(CC(C6)C4)C5)cc3n2)cc1	2.1%	nt	nt	1.3%	nt	-5.8%
CCOC(=O)c1c(NC(=O)Nc2cccc(Cl)c2)sc(C)c1C	-11.6%	?	-4.9%	-10.3%	3.2%	2.3%
CC(C)CN(CC(C)C)CC(O)COc1ccc([N+](=O)[O-])cc1 (stereo not given)	-4.0%	18.4µM*	?	-4.3%	-5.1%	2.7%
COc1ccccc1N1CCN(c2nc(C)nc3c2oc2ccccc23)CC1	-12.4%	2.82µM*	3.16µM*	15.9%	1.5%	9.5%
COc1cc(/C=N/NC(=O)c2cccnc2)ccc1OCC(=O)Nc1ccccc1Cl	-3.3%	-25.2%	-18.4%	-0.4%	4.6%	-1.3%
COc1cccc(-c2cc(C(=O)Nc3cc(OC)c(OC)c(OC)c3)on2)c1	-15.2%	2.91µM*	5.8µM*	-0.2%	nt	2.6%
CCOC(=O)C1=C(O)C(=O)NC(c2ccccc2)=C(OC2CCCCC2)C1	2.0%	23.1µM*	?	4.3%	-0.1%	3.8%
CCc1c(C)sc2nc3c(C(=O)N4CCOCC4)cc(C(=O)c4cc(F)ccc4O)cn3c(=O)c12	-1.3%	16.4µM*	23.1µM*	-10.3%	4.9%	5.3%
O=C(CN(Cc1ccco1)C(=O)c1cccc(Cl)c1)Nc1c(Cl)cc(Cl)cc1Cl	-5.3%	?	25.9µM*	0.6%	-9.0%	-1.0%
COc1cc(C2c3c(oc4ccccc4c3=O)C(=O)N2c2nnc(C(C)C)s2)cc(OC)c1OC (stereo not given)	-5.1%	-23.3%	-3.7%	-16.6%	nt	3.2%
CCn1cc(/C=C(\NC(=O)c2ccc(OC)c(OC)c2)C(=O)NCCCn2ccnc2)c2ccccc21	-12.4%	-21.9%	-9.1%	1.0%	nt	5.1%
COc1ccc(/C=N/NC(=O)c2cccnc2)cc1COc1ccc([N+](=O)[O-])cc1	-2.0%	2.59µM*	2.59µM*	-8.2%	-10.1%	7.0%
